Screens (PubChem BioAssay)
bCat KO growth – primary screen for growth suppressors in beta-catenin knockout HCT116 cells (colon tumor, human); HCT116 beta-catenin knockout viability, CellTiter-Glo, 60 h; active compounds read low; viability, % at 10 µM; 140,000 tested, 1.5% active; AID 818, 2007;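 active = viability at or under a set limit, the compound median less 4 SD, cut at about 6% in these data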
ROMK mod – ROMK potassium channel modulators, primary screen, cell-based, thallium flux, MLSMR library; B-score at 10 µM; AID 1918, 2009; 130,000 tested, 2% active; ATP-sensitive inward rectifier potassium channel 1 (Homo sapiens), P48048; Tet-inducible ROMK, thallium flux fluorescence; actives lie on both sides;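 active = signal ratio slope over the read window, or its plate-corrected B-score, at least 3 SD from the plate mean, either direction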;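 also: B-score of the F/F0 ratio slope over 7 to 12 s after thallium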
Target sequence (P48048 whole entry, looked up): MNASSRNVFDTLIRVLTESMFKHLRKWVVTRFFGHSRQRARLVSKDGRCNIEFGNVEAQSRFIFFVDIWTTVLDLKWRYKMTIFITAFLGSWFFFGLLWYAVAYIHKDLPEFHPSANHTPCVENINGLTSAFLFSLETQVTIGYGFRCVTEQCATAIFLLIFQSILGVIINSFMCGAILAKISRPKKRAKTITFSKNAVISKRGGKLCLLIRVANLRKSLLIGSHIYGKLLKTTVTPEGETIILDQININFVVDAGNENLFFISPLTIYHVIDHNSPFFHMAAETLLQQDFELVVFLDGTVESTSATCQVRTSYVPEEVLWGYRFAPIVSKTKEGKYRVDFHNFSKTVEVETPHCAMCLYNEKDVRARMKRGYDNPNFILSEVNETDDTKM
L major viab – Leishmania major promastigote growth inhibition, primary screen. Leishmania major promastigotes, resazurin fluorescence viability. inhibition, % at 10 µM. 200,000 tested, 9% active; in the data active = inhibition above about 50%;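 also: promastigotes grown with compound for 44 hours at 28 °C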
PTEN del growth – growth suppression of PTEN-null HCT116, primary screen, cell-based, CellTiter-Glo. 140,000 tested, 1.2% active. HCT116 PTEN-null viability, 60 h; active compounds read low. viability, % at 10 µM;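 active = viability at or below a set limit, 4 SD under the median of all tested compounds, cut at about 3.7% in these data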;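 also: PTEN knockout HCT116 line with beta catenin targeted HCT116 as companion control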
INS promoter inh – inhibitors of insulin promoter-driven GFP, primary screen, imaging, TRM-6 cells (human fetal islet line), eGFP reporter, cell count; reporter expression induced with tamoxifen; 130,000 tested, 0.9% active; inhibition, % at 2 µM;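 active = inhibition above the mean plus 3 SD, with well images judged a real hit on visual review, cut at about 60% in these data, passing the limit was not always enough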
p97 inhibitor – inhibitors of human p97 ATPase, primary screen, biochemical; AID 1481, 2009; Transitional endoplasmic reticulum ATPase (Homo sapiens), P55072; recombinant p97 ATPase, Kinase-Glo ATP luminescence, 3 h; 220,000 tested, 0.42% active; inhibition, % at 8 µM; in the data active = inhibition above about 15%
Numbers stand for hits; . = inactive; / = not tested or not shown. Rows were chosen to be rich in hits. Some 10% of all compounds tested hit in one or more screens of this group.

SMILES	bCat KO growth	ROMK mod	L major viab	PTEN del growth	INS promoter inh	p97 inhibitor
O=C(O)c1ccc(NS(=O)(=O)c2cc(C(=O)O)ccc2Br)cc1	.	.	98.5	.	.	.
Cc1ccc(-n2nc(C(=O)NCc3ccc(C)o3)c3c4ccccc4n(C)c3c2=O)cc1	.	.	.	.	.	.
Cn1c(=O)oc2cc(S(=O)(=O)NCCC(=O)N3CC=C(c4ccccc4)CC3)ccc21	.	.	.	.	/	.
Cc1ccccc1NC(=S)NCc1ccccc1	.	.	59	.	.	.
O=C(Cc1ncc(C(F)(F)F)cc1Cl)NCc1ccco1	/	.	.	/	.	.
O=C(N/N=C/c1ccc2c(c1)OCO2)c1cc2ccccc2o1	/	/	/	/	/	.
Cc1cccc(C)c1OCC(=O)Nc1ccc(N2CCOCC2)cc1	/	.	.	/	/	.
COC(=O)c1ccc2c(=O)[nH]c(CSc3nnc(C(F)(F)F)n3C)nc2c1	.	.	55.9	.	.	.
O=C(NCc1ccco1)/C(=C/c1ccc(C(F)(F)F)cc1)c1nc2ccccc2[nH]1	.	/	84	.	.	.
CC(C)C(C(=O)Nc1ccc(S(N)(=O)=O)cc1)N1C(=O)c2ccccc2C1=O (stereo unspecified)	/	.	.	/	/	.
COc1ccc(CCNC(=O)/C(C#N)=C/c2cccc(OCc3ccccc3)c2)cc1OC	.	.	100	.	.	.
CC(CC(=O)Nc1ncc([N+](=O)[O-])s1)c1ccccc1 (stereo unspecified)	/	-4.35	.	/	.	.
CCN(CC)S(=O)(=O)c1ccc(C2=NOC3(C2)N(C)c2ccccc2C3(C)C)cc1 (stereo unspecified)	.	.	84	.	.	.
CC(C)Oc1cccc(C(=O)Nc2ccc(CN3CCOCC3)cc2)c1	.	/	79	.	.	.
O=C(CSc1nnc(-c2ccccc2Cl)o1)Oc1ccc(Br)cc1	0.9	/	.	0.7	.	.
COc1ccc(-n2cnc3c(sc4nc(N5CCOCC5)c5c(c43)CCCC5)c2=O)cc1	/	.	87	/	/	.
CC1CCN(CCOc2ccc(OCc3ccccc3)cc2)CC1	.	.	99	.	.	.
CCOC(=O)c1c(NC(=O)CSc2nnc(-c3c[nH]c4ccccc34)n2C)sc2c1CCCC2	.	.	51	.	.	.
COCCn1nnnc1C(c1cc2ccc(C)cc2[nH]c1=O)N(Cc1ccco1)Cc1cccs1 (stereo unspecified)	.	/	.	.	/	.
N#CC1=C(N)C(C#N)(C#N)C(c2cccnc2)C2CCCC=C12 (stereo unspecified)	.	/	.	.	.	.
Cn1nccc1CNC(=O)c1c(Cl)cnn1C	.	.	.	.	73	.
Cc1ccc([N+](=O)[O-])cc1S(=O)(=O)NCCc1c(C)[nH]c2c(C)cccc12	.	.	66	.	.	.
CC1CCCN(Cc2cccc(Oc3ccccc3)c2)C1 (stereo unspecified)	.	/	100	.	.	.
N#CC1=C(N)C(C#N)(C#N)C(c2cccnc2)C2CC(c3ccccc3)CC=C12 (stereo unspecified)	.	/	55	.	.	.
COc1cccc(OCCNc2cc(Cl)ccc2[N+](=O)[O-])c1	.	/	.	.	78	.
SMILES	bCat KO growth	ROMK mod	L major viab	PTEN del growth	INS promoter inh	p97 inhibitor
COc1ccc(NC(=O)CCCn2c(=O)c3sccc3n(Cc3ccccc3)c2=O)cc1	.	.	.	0.8	.	.
COc1ccccc1NC(=O)NCCN1C(=O)C2C3C=CC(C3)C2C1=O (stereo unspecified)	.	/	.	.	/	.
C/C(Cc1ccccc1)=N\NC(=O)CNC(=O)c1ccccc1Br	.	.	61.5	.	.	.
O=c1cc(O)c2sc3nc(-c4cccnc4)cc(C(F)(F)F)c3c2[nH]1	.	/	.	.	.	.
CN(C)CCCn1c(N)c(S(=O)(=O)c2ccccc2)c2nc3ccccc3nc21	/	/	/	/	/	.
Cc1c(Br)cc(C(=O)NCCCN2CCOCC2)c(C)c1C	.	.	61	.	.	.
CCC(C)(C)NC(=O)C(c1ccccc1F)N(Cc1ccco1)C(=O)c1csnn1 (stereo unspecified)	.	.	57	.	.	.
COc1cccc(OC(=O)c2cc3ccccc3oc2=O)c1	/	.	.	/	.	.
COc1ccc(CC2(CO)CCN(Cc3ccncc3)CC2)cc1	/	.	89	/	/	.
Cc1cc(-c2ccccc2C(=O)Nc2ccccc2O)on1	/	/	/	/	/	.
